The source of these data is PubChem BioAssay AID504432 (National Center for Advancing Translational Sciences (NCATS), 2011).

Several values for one entry are separate records, joined by “and”; a condition that tells them apart may be missing. Identical values can stand only once. Records with an inconclusive call do not appear. A number with no mark means an inactive call. Activity calls are given as the source filed them. Calls come from the whole dose curve; as a rule, active = well fitted inhibition curve with a large enough effect; inconclusive = small, poorly fitted or top-dose-only effect, or another doubt; inactive = flat fitted curve, though single readings scatter.

The assay in a line: Confirmation Concentration-Response Assay for lipid storage modulators: for probe SAR round 2. Particulars: Drosophila S3 cells, BODIPY lipid droplet fluorescence, 18-24 h; series mostly up to 46.1 µM; activity change, negative = inhibition: at the top concentration. The source says:
NIH Molecular Libraries Probe Production Centers Network [MLPCN] NIH Chemical Genomics Center [NCGC] MLPCN Grant: 1 R03 MH085686-01 Assay Submitter (PI): Beller, Mathias; Max-Planck-Institut fur Biophysikalische Chemie NCGC Assay Overview: Storing lipids as a reservoir for energy or the anabolism of elementary metabolites is a common feature of probably all cells and is conserved from bacteria to humans. The universal cellular lipid storage organelle is the so-called lipid storage droplet (LD). Although ubiquitous, LDs share a simple structure composed of a hydrophobic core that harbors the storage lipids, which is shielded by a droplet-specific phospholipid monolayer to which proteins are attached. The current model of LD biogenesis involves an incorporation of the lipid core into the membrane leaflets of the endoplasmic reticulum (ER) followed by a subsequent budding-like maturation of a LD, which ultimately pinches off. Once released, LD volume can increase by localized lipogenesis or fusion of existing droplets. Storage lipids are re-mobilized enzymatically by lipase activity. Lipase regulation in the adipocyte is heavily studied and involves multiple components including catecholamine signaling, the LD-associated proteins Perilipin and comparative gene identification-58 (CGI-58) and at least two lipases named hormone sensitive lipase (HSL) and adipocyte triglyceride lipase (ATGL). LD regulation outside of the adipocyte is poorly understood and only few components are known. However, there is an urgent need to learn more about ectopic fat depots as mislocalized storage of lipids, for example in the liver or muscle, is an eminent health problem associated with insulin resistance or the metabolic syndrome. We developed a laser-scanning cytometer assay to enable 1,536-well screening and combined the results of the small molecules screen with an RNAi database based on lipid storage.
We dispensed 4 uL of cells at 1.25 x 10^6 cells/mL into LoBase Aurora COC 1,536-well plates (black walled, clear bottom) with a bottle-valve solenoid-based dispenser (Aurora) to obtain 5,000 cells/well. Triacsin C (Sigma-Aldrich T-4540), an inhibitor of long-chain fatty acyl CoA synthetase that blocks synthesis of triglycerides, was used as a positive control for lipid under-storage. A total of 23 nL of compound solution of different concentrations were transferred to the assay plates using a Kalypsys pin tool equipped with a 1,536-pin array containing 10-nL slotted pins (FP1S10, 0.457-mm diameter, 50.8 mm long; V&P Scientific). One microliter of oleic acid (400 uM) was added, and the plate was lidded with stainless steel rubber gasket lined lids containing pinholes. After 18-24 h incubation at 24 degree Celsius and 95% humidity, 4 uL of the dyes BODIPY 493/503 (Molecular Probes) and the Cell Tracker Red CMTPX dye (Molecular Probes) were added to the wells to stain lipid droplets and enumerate cell number, respectively. Fluorescence was detected by excitation of the fluorophores with a 488-nm laser on an Acumen Explorer (TTP Lab Tech). The total intensity in channel 1 (500-530 nm) reflected lipid droplet accumulation. Cells were detected using channel 3 (575- 640 nm) with 5-um width and 100-um depth filters. The ratio of the total intensity in PMT channel 1 over total intensity of channel 3 was also calculated. Percent activity was computed relative to an internal control (100% inhibited lipid droplet deposition due to the presence of 20 uM Triacsin C), which was added to 32 wells/plate.
In the case of `O=C(NC1CCCc2c1cnn2CCO)c1ccccn1` (stereo unspecified), the Potency was 1.58 µM (active).
With `CC(C)(C)OC(=O)NCCOCCOCCOc1ccc(-n2ncc3c2CCCC3NC(=O)c2ccccn2)cc1` (stereo unspecified), the Potency is 0.0018 µM (active).
In the case of `O=C(NC1CCCc2c1cnn2-c1ccc(F)cc1F)c1ccccc1` (stereo unspecified), the Potency was 0.025 µM (active).
Still for that read-out and setting: with `CCOC(=O)C1CCN(C(=O)C(C)(C)NC(=O)Nc2ccc3ccccc3c2)CC1` the figure was 4.99 µM (active).
With `CCN(CC)C(=O)C1CCN(C(=O)C(C)(C)NC(=O)Nc2ccccc2Cl)CC1`, the Potency was 15.8 µM (active).
For `O=C(N[C@H]1CCCc2c1cnn2-c1ccc(F)cc1F)c1ccccn1`, the Potency was 22.3 µM (active).
Still for that read-out and setting: with `O=C(NC1CCCc2c1cnn2-c1cccc(O)c1)c1ccccn1` (stereo unspecified) the figure was 0.005 µM (active); with `O=C(NC1CCCc2c1cnn2-c1ccc(F)cc1F)c1cccs1` (stereo unspecified), 0.0063 µM (active).
For the compound `CCOC(=O)C1CCN(C(=O)C(C)(C)NC(=O)Nc2ccc3c(c2)CCC3)CC1`, the Potency was 12.5 µM (active).
On to `O=C(NC1CCCc2c1cnn2-c1ccc(F)cc1F)c1ccccn1` (stereo unspecified), for which the Potency was 315 nM (active) and 6.3 nM (active).
On the same count and under the same terms, with `CCOC(=O)C1CCN(C(=O)C(C)(C)NC(=O)Nc2ccc3sccc3c2)CC1` the figure was 12.5 µM (active); with `CCOC(=O)C1CCN(C(=O)C(C)(C)NC(=O)Nc2ccccc2Cl)CC1`, 0.705 µM (active).
As to `CCNC(=O)C1CCN(C(=O)C(C)(C)NC(=O)Nc2ccccc2Cl)CC1`, the Potency was 14.1 µM (active).
In the case of `CC(C)(NC(=O)Nc1ccccc1Cl)C(=O)N1CCC(C(=O)O)CC1`, the “activity change, negative = inhibition” value is -33.1%.
Turning to `CCOC(=O)C1CCN(C(=O)C(C)(C)NC(=O)Nc2cccc(C(=O)OC)c2)CC1`, the Potency is 7.05 µM (active).
For `CCOc1ccc(CCNC(=O)c2cc3sccc3n2Cc2cccc(C)c2)cc1OCC`, the Potency was 0.0022 µM (active).
Still for that read-out and setting: with `COc1ccc(-n2ncc3c2CCCC3NC(=O)c2ccccn2)cc1` (stereo unspecified) the figure was 0.0016 µM (active); with `CCOC(=O)C1CCN(C(=O)C(C)(C)NC(=O)Nc2ccc(Oc3ccccc3)cc2)CC1`, 0.353 µM (active); with `CC(C)(C)OC(=O)NCCOCCOCCOc1cccc(-n2ncc3c2CCCC3NC(=O)c2ccccn2)c1` (stereo unspecified), 0.0056 µM (active).
In the case of `CCOC(=O)C1CCN(C(=O)C(C)(C)NC(=O)Nc2ccc(N(C)C)cc2)CC1`, the Potency is 5.6 µM (active).
As for `COc1cccc(-n2ncc3c2CCCC3NC(=O)c2ccccn2)c1` (stereo unspecified), the Potency was 0.0025 µM (active).
Consider `CCOC(=O)C1CCN(C(=O)C(C)(C)NC(=O)Nc2ccc(C(F)(F)F)cc2Cl)CC1`, for which the Potency is 0.141 µM (active).
For `CCOC(=O)C1CCN(C(=O)C(C)(C)NC(=O)Nc2cccc(-c3csc(C)n3)c2)CC1`, the Potency was 25 µM (active).
Take `O=C(NC1CCCc2c1cnn2-c1ccc(O)cc1)c1ccccn1` (stereo unspecified): the Potency is 0.0007 µM (active).
Same read-out and setting: with `CCOC(=O)C1CCN(C(=O)C(C)(C)NC(=O)Nc2ccc(OC)c(Cl)c2)CC1` the figure was 7.91 µM (active); with `CCOC(=O)C1CCN(C(=O)C(C)(C)NC(=O)Nc2ccc(F)c(F)c2)CC1`, 1.99 µM (active).
On to `CCOC(=O)C1CCN(C(=O)C(C)(C)NC(=O)Nc2ccc(-c3ccccc3)cc2)CC1`, for which the Potency is 1.41 µM (active).
Consider `CCOC(=O)C1CCN(C(=O)C(C)(C)NC(=O)Nc2ccc(Cl)cc2Cl)CC1`, for which the Potency was 0.445 µM (active).
Still for that read-out and setting: with `CCOC(=O)C1CCN(C(=O)C(C)(C)NC(=O)Nc2cccc(OC)c2)CC1` the figure was 4.45 µM (active).
Consider `CCOC(=O)C1CCN(C(=O)C(C)(C)NC(=O)Nc2ccc(CN3CCOCC3)cc2)CC1`, for which the “activity change, negative = inhibition” value was -7.43%.
In the case of `CC(C)(C)OC(=O)NCCOCCOCCOCCn1ncc2c1CCCC2NC(=O)c1ccccn1` (stereo unspecified), the Potency was 0.158 µM (active).
